Results as given in ChEMBL document CHEMBL3988442, “University of Dundee, Small-Polar-MMV Screening Library” (2021).
For part of these data: Results with a measured potency or affinity are listed apart.

How the values were obtained:
Set-up in all cases: scale not given: direction of the effect not stated beside the values
[1] = target: Protein translocase subunit SecA (Escherichia coli (strain K12)) (UniProt P10408); assay: Assay to Identify E. coli SecA ATPase Inhibitors; assay type: functional; conditions: 30 µM
Sequence of Protein translocase subunit SecA (Escherichia coli (strain K12)) (P10408 whole entry): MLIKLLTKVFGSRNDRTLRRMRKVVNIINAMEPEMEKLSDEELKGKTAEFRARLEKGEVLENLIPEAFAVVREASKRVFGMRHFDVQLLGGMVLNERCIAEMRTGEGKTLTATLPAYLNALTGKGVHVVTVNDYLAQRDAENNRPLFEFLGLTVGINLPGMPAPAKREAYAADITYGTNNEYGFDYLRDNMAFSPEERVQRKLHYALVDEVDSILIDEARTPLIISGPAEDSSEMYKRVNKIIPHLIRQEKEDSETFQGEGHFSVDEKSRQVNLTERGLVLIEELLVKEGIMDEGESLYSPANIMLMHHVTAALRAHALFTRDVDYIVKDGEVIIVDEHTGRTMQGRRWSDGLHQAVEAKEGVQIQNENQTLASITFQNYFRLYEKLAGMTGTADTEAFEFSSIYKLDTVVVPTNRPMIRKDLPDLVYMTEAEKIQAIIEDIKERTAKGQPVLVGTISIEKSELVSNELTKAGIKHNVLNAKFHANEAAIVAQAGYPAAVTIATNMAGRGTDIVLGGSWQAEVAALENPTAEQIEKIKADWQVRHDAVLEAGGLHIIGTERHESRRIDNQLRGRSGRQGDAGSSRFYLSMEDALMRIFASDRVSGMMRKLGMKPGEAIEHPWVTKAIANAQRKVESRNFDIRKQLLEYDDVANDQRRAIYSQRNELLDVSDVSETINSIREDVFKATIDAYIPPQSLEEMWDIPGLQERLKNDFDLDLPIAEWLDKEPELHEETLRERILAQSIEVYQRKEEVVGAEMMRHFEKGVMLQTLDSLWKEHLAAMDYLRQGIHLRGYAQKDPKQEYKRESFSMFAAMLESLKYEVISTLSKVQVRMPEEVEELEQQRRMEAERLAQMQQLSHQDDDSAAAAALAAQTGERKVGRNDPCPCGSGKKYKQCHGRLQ

[2] = target: T1, Ubiquitin-activating enzyme e1, putative (Leishmania donovani (strain BPK282A1)) (UniProt E9BSI1); assay: Leishmania donovani Ubiquitin Activating Enzyme (LdE1); assay type: functional; conditions: 30 µM
T1 sequence (whole entry): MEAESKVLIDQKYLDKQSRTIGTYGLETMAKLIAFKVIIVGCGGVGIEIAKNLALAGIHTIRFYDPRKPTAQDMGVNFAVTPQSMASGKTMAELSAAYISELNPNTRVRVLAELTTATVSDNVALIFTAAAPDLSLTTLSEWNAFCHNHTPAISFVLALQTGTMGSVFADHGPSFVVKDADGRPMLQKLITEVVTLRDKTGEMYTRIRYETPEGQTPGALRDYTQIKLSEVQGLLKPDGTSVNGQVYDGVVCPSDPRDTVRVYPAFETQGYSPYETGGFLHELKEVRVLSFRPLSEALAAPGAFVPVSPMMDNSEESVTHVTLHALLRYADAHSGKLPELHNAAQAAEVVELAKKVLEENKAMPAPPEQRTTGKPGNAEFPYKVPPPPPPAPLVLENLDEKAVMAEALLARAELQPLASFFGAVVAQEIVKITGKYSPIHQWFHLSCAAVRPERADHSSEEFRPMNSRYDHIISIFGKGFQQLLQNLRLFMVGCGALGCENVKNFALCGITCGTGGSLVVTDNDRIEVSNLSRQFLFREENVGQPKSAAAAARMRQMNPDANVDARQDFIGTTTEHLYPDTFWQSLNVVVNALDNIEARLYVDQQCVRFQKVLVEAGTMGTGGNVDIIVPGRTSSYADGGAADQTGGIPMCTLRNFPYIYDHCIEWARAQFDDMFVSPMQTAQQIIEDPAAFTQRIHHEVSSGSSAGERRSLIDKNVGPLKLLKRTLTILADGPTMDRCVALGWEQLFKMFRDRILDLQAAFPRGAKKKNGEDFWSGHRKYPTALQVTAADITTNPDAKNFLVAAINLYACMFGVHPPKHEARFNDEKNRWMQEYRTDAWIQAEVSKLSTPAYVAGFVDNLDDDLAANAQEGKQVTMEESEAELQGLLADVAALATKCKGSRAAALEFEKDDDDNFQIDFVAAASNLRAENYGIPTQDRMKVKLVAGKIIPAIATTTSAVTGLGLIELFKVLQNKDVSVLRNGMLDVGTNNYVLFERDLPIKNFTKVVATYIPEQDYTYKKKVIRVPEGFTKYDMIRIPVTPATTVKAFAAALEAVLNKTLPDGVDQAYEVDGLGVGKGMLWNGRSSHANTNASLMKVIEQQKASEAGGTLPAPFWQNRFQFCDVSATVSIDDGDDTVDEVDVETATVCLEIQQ

[3] = target: Sialic acid-binding Ig-like lectin 9 (Homo sapiens) (UniProt Q9Y336); assay: Hs-Siglec9 ALPHAscreen SOP 20170721; conditions: 10 µM
Sequence of Sialic acid-binding Ig-like lectin 9 (Homo sapiens) (Q9Y336 whole entry): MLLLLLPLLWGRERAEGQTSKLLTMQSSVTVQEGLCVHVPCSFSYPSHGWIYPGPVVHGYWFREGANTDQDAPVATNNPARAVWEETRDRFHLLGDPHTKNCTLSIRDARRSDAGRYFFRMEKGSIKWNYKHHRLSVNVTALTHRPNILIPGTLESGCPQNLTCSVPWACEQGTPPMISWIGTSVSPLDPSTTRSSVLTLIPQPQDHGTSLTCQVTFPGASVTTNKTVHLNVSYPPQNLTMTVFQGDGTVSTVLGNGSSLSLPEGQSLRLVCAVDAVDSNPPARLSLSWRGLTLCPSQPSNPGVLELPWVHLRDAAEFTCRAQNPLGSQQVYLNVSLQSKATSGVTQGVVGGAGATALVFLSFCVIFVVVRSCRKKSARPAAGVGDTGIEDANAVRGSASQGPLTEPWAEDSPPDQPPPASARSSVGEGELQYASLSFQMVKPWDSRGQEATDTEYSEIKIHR

Trypanosoma cruzi = assay: Trypanosoma cruzi phosphomannomutase and mannose-1-phosphate guanylyltransferase assay; assay type: functional; conditions: 10 µM
[4] = target: T2, Arginase-2, mitochondrial (Homo sapiens) (UniProt P78540); assay: in vitro enzyme assay to detect the production of urea directly proportional to the activity of Arginase II; assay type: functional; conditions: 33.3 µM; also: in the data most compounds retested in dose-response had high values
T2 sequence (whole entry): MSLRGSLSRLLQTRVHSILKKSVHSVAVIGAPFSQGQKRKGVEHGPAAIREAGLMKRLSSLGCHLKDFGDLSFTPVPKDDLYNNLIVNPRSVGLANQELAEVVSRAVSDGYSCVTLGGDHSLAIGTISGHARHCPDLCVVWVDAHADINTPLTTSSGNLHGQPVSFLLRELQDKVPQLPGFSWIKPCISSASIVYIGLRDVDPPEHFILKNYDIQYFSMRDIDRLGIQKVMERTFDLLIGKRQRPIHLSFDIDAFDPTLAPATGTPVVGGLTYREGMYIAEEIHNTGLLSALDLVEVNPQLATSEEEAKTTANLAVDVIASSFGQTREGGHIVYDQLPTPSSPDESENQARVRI

[5] = target: T3, Proteasome subunit beta (Trypanosoma cruzi) (UniProt O96673); assay: Trypanosoma cruzi proteasome chymotrypsin-like activity (TcProtChymo) assay.; also: in the data most compounds retested in dose-response had high values; assay type: functional; conditions: 9.37 µM
T3 sequence (whole entry): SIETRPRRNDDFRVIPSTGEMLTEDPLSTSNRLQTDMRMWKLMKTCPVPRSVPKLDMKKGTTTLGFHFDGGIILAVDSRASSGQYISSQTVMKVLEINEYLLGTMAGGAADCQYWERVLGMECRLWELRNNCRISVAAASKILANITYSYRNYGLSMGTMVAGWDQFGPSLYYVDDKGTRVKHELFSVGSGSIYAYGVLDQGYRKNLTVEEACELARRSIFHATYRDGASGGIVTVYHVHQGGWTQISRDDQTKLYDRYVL

Homo sapiens = organism: Homo sapiens; assay: To identify inhibition of the IFN signalling (Jak-Stat) pathway via expression of an eGFP reporter gene under the control of an IFN-stimulated response element (ISRE) containing MxA promoter.; assay type: functional; conditions: 30 µM
[6] = target: T4, Tyrosyl-tRNA synthetase, putative (Trypanosoma cruzi (strain CL Brener)) (UniProt Q4DSP6); assay: Trypanosoma cruzi tyrosyl tRNA synthetase (TcYRS) _High Tyrosine SOP; assay type: functional; conditions: 30 µM; also: in the data most compounds retested in dose-response had high values
T4 sequence (whole entry): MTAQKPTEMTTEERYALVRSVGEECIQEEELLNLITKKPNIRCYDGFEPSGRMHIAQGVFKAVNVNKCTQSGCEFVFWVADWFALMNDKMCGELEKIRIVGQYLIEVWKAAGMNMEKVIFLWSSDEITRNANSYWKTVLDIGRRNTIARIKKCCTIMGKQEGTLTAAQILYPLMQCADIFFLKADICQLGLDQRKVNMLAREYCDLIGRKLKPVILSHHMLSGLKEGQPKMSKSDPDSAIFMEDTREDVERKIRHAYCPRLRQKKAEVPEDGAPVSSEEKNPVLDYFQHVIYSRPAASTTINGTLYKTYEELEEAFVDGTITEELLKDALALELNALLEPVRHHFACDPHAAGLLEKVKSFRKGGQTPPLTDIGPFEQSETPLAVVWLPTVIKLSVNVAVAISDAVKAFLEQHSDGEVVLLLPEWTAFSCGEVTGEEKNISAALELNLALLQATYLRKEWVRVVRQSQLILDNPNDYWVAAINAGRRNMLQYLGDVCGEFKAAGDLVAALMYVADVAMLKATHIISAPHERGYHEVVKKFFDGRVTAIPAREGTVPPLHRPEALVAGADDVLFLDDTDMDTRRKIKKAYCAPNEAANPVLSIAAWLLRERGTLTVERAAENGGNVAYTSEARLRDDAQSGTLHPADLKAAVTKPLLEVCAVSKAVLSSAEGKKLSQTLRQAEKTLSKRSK

[7] = target: T4, Tyrosyl-tRNA synthetase, putative (Trypanosoma cruzi (strain CL Brener)); assay: Trypanosoma cruzi tyrosyl tRNA synthetase (TcYRS) SOP; assay type: functional; conditions: 30 µM
[8] = target: Chromo domain-containing protein 1 (Saccharomyces cerevisiae (strain ATCC 204508 / S288c) (Baker's yeast)) (UniProt P32657); assay: ScCHD-1 Enzyme Inhibition Assay; assay type: functional; conditions: 30 µM; also: in the data most compounds retested in dose-response had high values
Sequence of Chromo domain-containing protein 1 (Saccharomyces cerevisiae (strain ATCC 204508 / S288c) (Baker's yeast)) (P32657 whole entry, the tested form may be a part): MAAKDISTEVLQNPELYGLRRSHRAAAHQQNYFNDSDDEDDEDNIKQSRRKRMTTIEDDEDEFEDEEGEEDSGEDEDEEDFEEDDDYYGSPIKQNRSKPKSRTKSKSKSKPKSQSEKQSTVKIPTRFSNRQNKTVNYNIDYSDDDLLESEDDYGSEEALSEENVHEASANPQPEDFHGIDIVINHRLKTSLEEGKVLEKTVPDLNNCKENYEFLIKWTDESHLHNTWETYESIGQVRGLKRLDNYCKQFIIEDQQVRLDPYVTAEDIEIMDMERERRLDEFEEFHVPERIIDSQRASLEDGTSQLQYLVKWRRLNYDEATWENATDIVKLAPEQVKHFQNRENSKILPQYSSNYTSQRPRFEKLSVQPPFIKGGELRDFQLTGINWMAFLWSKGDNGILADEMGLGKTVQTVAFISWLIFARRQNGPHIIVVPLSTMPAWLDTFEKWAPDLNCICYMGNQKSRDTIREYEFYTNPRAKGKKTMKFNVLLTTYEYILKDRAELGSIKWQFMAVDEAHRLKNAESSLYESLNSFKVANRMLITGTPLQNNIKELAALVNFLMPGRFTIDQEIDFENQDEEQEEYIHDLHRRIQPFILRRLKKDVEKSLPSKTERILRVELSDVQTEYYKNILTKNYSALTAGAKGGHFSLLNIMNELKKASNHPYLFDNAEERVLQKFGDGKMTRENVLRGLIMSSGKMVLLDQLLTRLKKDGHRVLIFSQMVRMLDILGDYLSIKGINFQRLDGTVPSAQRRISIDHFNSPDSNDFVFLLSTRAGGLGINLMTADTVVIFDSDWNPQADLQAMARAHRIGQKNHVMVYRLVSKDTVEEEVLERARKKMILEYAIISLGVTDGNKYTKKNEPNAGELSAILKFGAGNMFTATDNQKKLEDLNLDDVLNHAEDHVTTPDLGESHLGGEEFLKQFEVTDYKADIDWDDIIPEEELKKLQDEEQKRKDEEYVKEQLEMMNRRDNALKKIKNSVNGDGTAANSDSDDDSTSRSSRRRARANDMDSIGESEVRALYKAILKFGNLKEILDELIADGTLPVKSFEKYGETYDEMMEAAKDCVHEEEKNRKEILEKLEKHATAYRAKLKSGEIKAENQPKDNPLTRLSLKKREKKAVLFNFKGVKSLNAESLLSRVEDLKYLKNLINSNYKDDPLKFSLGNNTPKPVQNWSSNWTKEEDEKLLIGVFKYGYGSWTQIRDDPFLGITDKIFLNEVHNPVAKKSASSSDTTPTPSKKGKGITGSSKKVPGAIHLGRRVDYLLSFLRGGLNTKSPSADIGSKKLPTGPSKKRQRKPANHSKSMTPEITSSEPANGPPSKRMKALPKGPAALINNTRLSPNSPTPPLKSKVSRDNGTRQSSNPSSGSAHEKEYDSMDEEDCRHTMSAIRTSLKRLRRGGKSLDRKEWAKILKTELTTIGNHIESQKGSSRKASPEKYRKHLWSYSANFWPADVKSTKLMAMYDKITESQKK

| SMILES | Percent Effect [1] | Percent Effect [2] | Percent Effect [3] | Percent Effect (Trypanosoma cruzi) | Percent Effect [4] | Percent Effect [5] | Percent Effect (Homo sapiens) | Percent Effect [6] | Percent Effect [7] | Percent Effect [8] |
| --- | --- | --- | --- | --- | --- | --- | --- | --- | --- | --- |
| O=C(NCCCN1CCc2ccccc2C1)c1cccnc1O | -1.75% | 10.7% | 3.3% | -0.803% | 2.22% | 2.8% | 4.99% | 2.63% | 10.3% | -11.3% |
| Fc1ccc(-c2n[nH]cc2-c2ccnc(NCCN3CCCC3)n2)cc1 | -1.15% | 8% | -4.6% | -8.23% | -7.98% | 15.3% | 5.44% | -5.79% | 0% | -21.2% |
| COc1ccc(-n2ncc(C(=O)NCC3COC(C)(C)O3)c2N)cc1 (stereo not given) | 97.8% | 14.7% | -6.21% | -0.592% | 1.33% | 14.8% | 15.7% | 1.06% | 5% | -19.9% |
| Cc1cc(C)n(CC2CCCCN2C(=O)c2ccc3nncn3c2)n1 (stereo not given) | -7.43% | 8% | 0.804% | 2.01% | -1.77% | 8.06% | 6.43% | 5.79% | 10.3% | -4.66% |
| COc1ccccc1NC(=O)CSC1CCc2ccccc2NC1=O (stereo not given) | -4.52% | 13.5% | 8.46% | 4.17% | 17.1% | 18.3% | 13% | 5.85% | 17.1% | -4.97% |
| CCCc1noc(CN2CCCC2c2c(C)nn(C)c2OC)n1 (stereo not given) | -8.89% | -2.67% | -1.2% | -1.61% | 3.1% | 2.29% | 9.23% | -2.63% | -2.56% | -6.05% |
| Cc1ccc(-c2nc(CN3CCn4c(nnc4C4CC4)C3)cs2)o1 | 2.56% | 0% | -11.3% | -0.0939% | -2.87% | 16.3% | 35.1% | 5.26% | 10.8% | -4.37% |
| COC(=O)C1CCN(C(=O)c2ccc(N(C)S(C)(=O)=O)c(C)c2)CC1 | -3.72% | -2.7% | -4.09% | -31.3% | -1.75% | 13.7% | -11.3% | 2.66% | 2.44% | 3.29% |
| O=C(c1cccnc1)N1CCn2nnc(COc3cccnc3)c2C1 | -4.23% | 1.3% | -1.59% | -6.13% | 4.45% | 14% | -1.63% | 7.89% | 7.69% | 2.46% |
| c1ncn(CC2CCCN2Cc2cn3ccsc3n2)n1 (stereo not given) | -3.52% | 5.13% | -17.1% | 7.61% | -1.23% | -4.86% | -3.77% | 2.39% | 6.02% | 1.9% |
| Cc1n[nH]c(C)c1C1COCCN1C(=O)c1cc(Cl)c[nH]1 (stereo not given) | -1.38% | 2.56% | 3.4% | -3.47% | 9.02% | -1.96% | 15% | -2.39% | 1.21% | 2.03% |
| Cc1ccc(C(=O)N2CCCS2(=O)=O)cc1Cl | -1.08% | 5.33% | -1.7% | -4.62% | 3.1% | 3.99% | -6.01% | 0.526% | 0% | -6.7% |
| Cc1ccc(C(=O)N2CCN(CCC(C)(C)C)CC2)c(=O)[nH]1 | -4.94% | 5.13% | 4.25% | -0.845% | -0.82% | -1.79% | 12% | 3.35% | 1.21% | 1.43% |
| CCn1cc(CN(C)S(=O)(=O)c2cnn(CC)c2C)c(C)n1 | 39.4% | 14.7% | -2.08% | -0.986% | 3.1% | 15.3% | 39.3% | 2.12% | 10% | -20.5% |
| CN(Cc1ccccc1)CC(O)Cn1cnc2ccsc2c1=O (stereo not given) | -3.3% | 5.13% | -3.73% | 8.36% | -0.41% | 1.62% | 17.5% | 0.478% | 1.21% | 3.76% |
| Cc1nc(C)n(CC2CCCN2Cc2cn3c(C)cccc3n2)n1 (stereo not given) | -1.02% | 2.67% | 7.22% | 4.62% | 2.66% | 8.4% | -19.9% | 1.58% | 5.13% | -11.6% |
| Cc1ncsc1C(=O)N(Cc1cccnc1)C1CC1 | -0.351% | 2.56% | 10% | 5.92% | 4.1% | -1.45% | 16.3% | 1.44% | 8.43% | -2.14% |
| Cn1cc(C(=O)N2CCCC(n3cccn3)C2)c2ccccc21 (stereo not given) | -1.25% | 8% | -2.42% | -5.62% | 7.09% | 3.65% | 9.06% | 2.63% | 5.13% | -11.9% |
| COc1ccc(CNCc2ccc(N3CCCCC3)nc2)cc1OC | 0.873% | 15.4% | -8.85% | 5.92% | 2.87% | 8.62% | 2.97% | 8.13% | 25.3% | -9.53% |
| COCCN1CCN(Cc2cccc(C(=O)N(C)C)c2)CC1C (stereo not given) | -1.22% | 18.7% | -4.75% | -1.61% | 2.66% | 7.72% | 6.69% | 3.68% | 7.69% | -8.7% |
| CCc1nc(C2CCCN2CCc2ccccn2)no1 (stereo not given) | 0.816% | 20.5% | -18.3% | 5.35% | 1.23% | 18.7% | 23.6% | 10.1% | 20.5% | -7.66% |
